Assay results as given in the supplement of paper PMC10670038.
Counter-ions that a name gives are not always drawn. ± gives the standard deviation of the averaged measurements. Over roughly 2,000 compounds, “relative cell viability vs DMSO, compound alone” has its median near 1.1; the lowest 2% begin near 0.29. Many of the other results were omitted from the sample, so the lowest values are more common in it than they were.

System: TE10
Assay: relative cell viability vs DMSO, compound alone (fraction); TE10 is an esophageal squamous carcinoma line; higher = less cytotoxic
Conditions: 2 µM; 48 h
Protocol: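 TE10 ESCC cells (1,000/well, 384-well plates) were treated with Selleck bioactive library compounds at 2 uM alone for 48 h. Viability was read by CellTiter-Glo and expressed relative to DMSO wells. Two technical replicates (A, B).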

**Q.** `CNC(=O)[C@H](Cc1ccccc1)NC(=O)[C@H](CC(C)C)[C@H](CSc1cccs1)C(=O)NO` [Batimastat (BB-94)] was tested. Which relative cell viability did it give?
**A.** Its relative cell viability is 0.884 ± 0.076.

**Q.** `CC(C)C[C@H](NC(=O)[C@@H](NC(=O)c1cccc(-c2ccccc2)n1)[C@@H](C)O)B(O)O` was tested. Which relative cell viability did it give?
**A.** Its relative cell viability is 0.0932 ± 0.003.

**Q.** With `Cc1cc2c(cc1CC(=O)c1sccc1S(=O)(=O)Nc1onc(C)c1Cl)OCO2` [Sitaxentan sodium] as the compound, how does the relative cell viability read?
**A.** Its relative cell viability is 1.06 ± 0.022.

**Q.** With `CC(C)(O)CC(=O)NCCn1ccc2ncnc(Nc3ccc(Oc4cccc(C(F)(F)F)c4)c(Cl)c3)c21` as the compound, how does the relative cell viability read?
**A.** The relative cell viability was 1.17 ± 0.07.

**Q.** Which relative cell viability does the source give for `Oc1ccc(Nc2nc(-c3ccc(Cl)cc3)cs2)cc1` here?
**A.** The relative cell viability was 1.11 ± 0.019.

**Q.** For `COc1cc(C=O)ccc1O` [Vanillin], which relative cell viability is on record?
**A.** Its relative cell viability is 1.11 ± 0.027.

**Q.** For `Cc1cc(Nc2cc(N3CCN(C)CC3)nc(/C=C/c3ccccc3)n2)n[nH]1`, which relative cell viability is on record?
**A.** Its relative cell viability is 0.856 ± 0.03.

**Q.** With `Cc1cc(Nc2cc(N3CCN(C)CC3)nc(/C=C/c3ccccc3)n2)n[nH]1` [ENMD-2076 L-(+)-Tartaric acid] as the compound, how does the relative cell viability read?
**A.** Its relative cell viability is 0.808 ± 0.069.

**Q.** `Cc1cc(C)nc(NS(=O)(=O)c2ccc(N)cc2)n1` [Sulfamethazine] was tested. Which relative cell viability did it give?
**A.** Its relative cell viability is 1.1 ± 0.044.

**Q.** For `COCCCC/C(=N\OCCN)c1ccc(C(F)(F)F)cc1` [Fluvoxamine maleate], which relative cell viability is on record?
**A.** Its relative cell viability is 1.21 ± 0.041.

**Q.** With `COC(=O)[C@]12CCC(C)(C)C[C@H]1[C@H]1C(=O)C=C3[C@@]4(C)C=C(C#N)C(=O)C(C)(C)[C@@H]4CC[C@@]3(C)[C@]1(C)CC2` [Bardoxolone Methyl] as the compound, how does the relative cell viability read?
**A.** The relative cell viability was 0.272 ± 0.0085.

**Q.** For `CC1(C)CC[C@]2(NC(=O)C(C)(F)F)CC[C@]3(C)[C@H](C(=O)C=C4[C@@]5(C)C=C(C#N)C(=O)C(C)(C)[C@@H]5CC[C@]43C)[C@@H]2C1` [Omaveloxolone (RTA-408)], which relative cell viability is on record?
**A.** Its relative cell viability is 0.59 ± 0.032.

**Q.** Which relative cell viability does the source give for `N#Cc1ccc(-c2csc(NN=C3CCCC3)n2)cc1` [Remodelin] here?
**A.** The relative cell viability was 1.121 ± 0.0093.

**Q.** With `COc1cc2ncnc(Nc3ccc(Cl)cc3F)c2cc1OC` as the compound, how does the relative cell viability read?
**A.** Its relative cell viability is 0.999 ± 0.16.

**Q.** Which relative cell viability does the source give for `COc1cc(C(=O)NC2CCCNC2)cc(OC)c1OC` (stereo not given) [Troxipide] here?
**A.** Its relative cell viability is 1.13 ± 0.016.

**Q.** For `NC(=O)Nc1sc(-c2ccc(F)cc2)cc1C(N)=O`, which relative cell viability is on record?
**A.** Its relative cell viability is 0.98 ± 0.072.

**Q.** With `NC(=O)Nc1cc(-c2cccc(F)c2)sc1C(=O)N[C@H]1CCCNC1` as the compound, how does the relative cell viability read?
**A.** Its relative cell viability is 0.259 ± 0.021.

**Q.** With `C[N+](C)(C)C[C@H](O)CC(=O)[O-]` [L-carnitine] as the compound, how does the relative cell viability read?
**A.** Its relative cell viability is 1.04 ± 0.016.

**Q.** Which relative cell viability does the source give for `NC(=O)N1CCC(CC(=O)N2CCC([C@H]3c4ncc(Br)cc4CCc4cc(Cl)cc(Br)c43)CC2)CC1` [Lonafarnib] here?
**A.** The relative cell viability was 1.06 ± 0.049.

**Q.** For `CNC[C@H](O)[C@@H](O)[C@H](O)[C@H](O)CO` [Meglumine], which relative cell viability is on record?
**A.** Its relative cell viability is 1.008 ± 0.0073.

**Q.** For `COc1cc(-c2cc(-c3ccc(N4CCNCC4)cc3)cnc2C)cc(OC)c1OC`, which relative cell viability is on record?
**A.** Its relative cell viability is 1.16 ± 0.019.

**Q.** `Nc1ccc(-c2ccc3ncc4ccc(=O)n(-c5cccc(C(F)(F)F)c5)c4c3c2)cn1` [Torin 2] was tested. Which relative cell viability did it give?
**A.** The relative cell viability was 0.378 ± 0.014.

**Q.** With `COc1ccc(-c2ccc3ncc4c(c3c2)n(-c2ccc(N3CCNCC3)c(C(F)(F)F)c2)c(=O)n4C)cn1` as the compound, how does the relative cell viability read?
**A.** Its relative cell viability is 0.0662 ± 0.0018.

**Q.** Which relative cell viability does the source give for `COc1cc(-c2cc(-c3cccc(O)c3)cnc2N)cc(OC)c1OC` here?
**A.** Its relative cell viability is 1.21 ± 0.0055.

**Q.** Which relative cell viability does the source give for `COc1ccc(COc2cc3oc(=O)c4cc(C(C)O)ccc4c3cc2OC)cc1` (stereo not given) [Palomid 529 (P529)] here?
**A.** Its relative cell viability is 1.14 ± 0.025.

**Q.** `COCCOC(=O)C1=C(C)NC(C)=C(C(=O)OC/C=C/c2ccccc2)C1c1cccc([N+](=O)[O-])c1` (stereo not given) [Cilnidipine] was tested. Which relative cell viability did it give?
**A.** Its relative cell viability is 1.15 ± 0.055.

**Q.** For `NCCCC[C@@H]1NC(=O)[C@@H](Cc2ccccc2)NC(=O)[C@H](CC(=O)O)NC(=O)CNC(=O)[C@H](CCCN=C(N)N)NC1=O` [Cyclo (-RGDfK)], which relative cell viability is on record?
**A.** The relative cell viability was 1.1 ± 0.024.

**Q.** With `CC(C)[C@H](C(=O)Nc1ccc(C(=O)NO)cc1)c1ccccc1` as the compound, how does the relative cell viability read?
**A.** Its relative cell viability is 0.221 ± 0.015.

**Q.** Which relative cell viability does the source give for `CC(=O)Nc1ccc(C(=O)Nc2ccccc2N)cc1` [CI994 (Tacedinaline)] here?
**A.** The relative cell viability was 1 ± 0.017.

**Q.** How did the relative cell viability turn out when `CCCCN(Cc1ccc(C(=O)NO)cc1)C(=O)Nc1ccccc1` [Nexturastat A] was run?
**A.** Its relative cell viability is 0.716 ± 0.074.

**Q.** Which relative cell viability does the source give for `O=C(NC[C@H]1CN(c2ccc(N3CCOCC3=O)cc2)C(=O)O1)c1ccc(Cl)s1` [Rivaroxaban] here?
**A.** Its relative cell viability is 1.04 ± 0.076.

**Q.** How did the relative cell viability turn out when `C[C@]12CCC3=C4CCC(=O)C=C4CC[C@H]3[C@@H]1CC[C@@]2(O)CC#N` [Dienogest] was run?
**A.** Its relative cell viability is 1.19 ± 0.024.

**Q.** `COc1ccc(-c2cnc3c(-c4cccc5ncccc45)cnn3c2)cc1` was tested. Which relative cell viability did it give?
**A.** The relative cell viability was 1.171 ± 0.0012.

**Q.** `c1cc(-c2cnn3cc(-c4ccc(N5CCNCC5)cc4)cnc23)c2cccnc2c1` was tested. Which relative cell viability did it give?
**A.** The relative cell viability was 0.0982 ± 0.0034.

**Q.** `CC(C)Oc1ccc(-c2cnc3c(-c4ccnc5ccccc45)cnn3c2)cc1` was tested. Which relative cell viability did it give?
**A.** The relative cell viability was 1.19 ± 0.027.

**Q.** How did the relative cell viability turn out when `COC(=O)c1ccc2c(c1)nc(NC(=O)c1ccccc1)n2CCCc1ccccc1` was run?
**A.** Its relative cell viability is 0.777 ± 0.0059.

**Q.** With `O=C(c1ccc(Nc2nccc(-c3cc4ccccc4s3)n2)cc1)N1CCC(N2CCCC2)CC1` [IKK-16 (IKK Inhibitor VII)] as the compound, how does the relative cell viability read?
**A.** Its relative cell viability is 1.03 ± 0.02.

**Q.** Which relative cell viability does the source give for `CN1CC[C@@H](c2c(O)cc(O)c3c(=O)cc(-c4ccccc4Cl)oc23)[C@@H]1CO` here?
**A.** The relative cell viability was 0.501 ± 0.008.

**Q.** For `CN1CC[C@H](c2c(O)cc(O)c3c(=O)cc(-c4ccccc4Cl)oc23)[C@H](O)C1` [Flavopiridol HCl], which relative cell viability is on record?
**A.** Its relative cell viability is 0.293 ± 0.03.

**Q.** How did the relative cell viability turn out when `CN1CC[C@H](c2c(O)cc(O)c3c(=O)cc(-c4ccccc4Cl)oc23)[C@H](O)C1` [Flavopiridol (Alvocidib)] was run?
**A.** The relative cell viability was 0.228 ± 0.055.
